This note sets out measurements from PubChem BioAssay (NCI).

Compounds without any hit were thinned out: in the full panel of roughly 83,000, 20% have a hit.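 Interpretation: 100, growth as untreated; towards 0, rising growth inhibition; 0, no net growth; 0 to -100, cell death. Compounds scoring below 10 were considered active.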 A number with no mark means an inactive call. Activity calls are given as the source filed them.

Test systems include SK-MEL-2 melanoma; EKVX NSCLC; SN12C renal; TK-10 renal; ACHN renal; CAKI-1 renal; A498 renal; CCRF-CEM leukemia; MOLT-4 leukemia; SR leukemia; RPMI-8226 leukemia; OVCAR-8 ovarian; OVCAR-5 ovarian; OVCAR-4 ovarian; SK-OV-3 ovarian; IGROV1 ovarian; OVCAR-3 ovarian; HS 578T breast; NCI/ADR-RES ovarian.
Test in all cases: NCI-60 one-dose screen, 48 h (100 = growth as untreated, 0 = no growth, -100 = all killed)
Holding throughout (conditions): 10 µM unless noted

`NC1=C(Br)C(=O)c2ncccc2C1=O`: the growth with SK-MEL-2 melanoma was -54.1% (active); in the test on EKVX NSCLC it was -14.2% (active); in the test with SN12C renal, -84.8% (active); in the test with TK-10 renal, 79.1%; with ACHN renal, -7.81% (active); in the test with CAKI-1 renal, -81.2% (active). The growth in the test with A498 renal was 113%; with CCRF-CEM leukemia it was 10.5%; in the test with MOLT-4 leukemia, -5.62% (active); in the test with SR leukemia it was -27.8% (active); in the test with RPMI-8226 leukemia it was 0.625% (active); with OVCAR-8 ovarian, 10.3%. In addition, the growth was -49.4% (active) with OVCAR-5 ovarian; -89.5% (active) with OVCAR-4 ovarian; 34.9% with SK-OV-3 ovarian; -5.9% (active) in the test on IGROV1 ovarian; -11.9% (active) with OVCAR-3 ovarian; -13.1% (active) in the test on HS 578T breast. The growth in the test on NCI/ADR-RES ovarian is 9.48% (active).
On to `N#CCc1cccc2ccccc12`, for which the growth in the test with SK-MEL-2 melanoma was 95.1%; in the test on EKVX NSCLC, 101%; in the test on SN12C renal it was 110%; in the test on TK-10 renal, 98.3%; in the test with ACHN renal, 103%; with CAKI-1 renal, 103%. For the same molecule, the growth was 109% in the test on A498 renal; 91.9% in the test with CCRF-CEM leukemia; 92% in the test with MOLT-4 leukemia; 100% with SR leukemia; 103% with RPMI-8226 leukemia; 105% in the test with OVCAR-8 ovarian. For the same molecule, the growth in the test on OVCAR-5 ovarian is 110%; with SK-OV-3 ovarian it was 113%; in the test on IGROV1 ovarian, 106%; with OVCAR-3 ovarian, 120%; in the test with HS 578T breast, 122%; in the test with NCI/ADR-RES ovarian, 115%.
In the case of `O=C(NOC(=O)c1ccccc1)c1ccccc1`, the growth with SK-MEL-2 melanoma was 97%; with EKVX NSCLC, 95.7%; with SN12C renal it was 108%; in the test on TK-10 renal it was 97.8%; with ACHN renal, 101%; with CAKI-1 renal, 86.5%. The growth in the test with A498 renal is 94.6%; in the test with MOLT-4 leukemia, 93%; in the test with SR leukemia, 84.5%; with RPMI-8226 leukemia, 75.7%; with OVCAR-8 ovarian it was 119%; in the test on OVCAR-5 ovarian, 109%. For the same molecule, the growth in the test on OVCAR-4 ovarian is 105%; in the test with SK-OV-3 ovarian, 109%; with IGROV1 ovarian, 107%; in the test on OVCAR-3 ovarian, 115%; with HS 578T breast, 83.5%; with NCI/ADR-RES ovarian it was 93.7%.
In the case of `O=C(OC12CC3CC(CC(C3)C1)C2)c1ccc(NCc2cc(O)ccc2O)cc1`, the growth in the test with SK-MEL-2 melanoma was -19.9% (active); in the test with EKVX NSCLC it was -67.9% (active); in the test on SN12C renal, -3.25% (active); in the test on TK-10 renal, -95.9% (active); in the test with ACHN renal, -89.7% (active); in the test with CAKI-1 renal, -92.5% (active). Also, the growth in the test on CCRF-CEM leukemia was -23.7% (active); in the test on MOLT-4 leukemia, -19.5% (active); in the test on SR leukemia, -19.4% (active); in the test on RPMI-8226 leukemia, -36% (active); with OVCAR-5 ovarian, -63.4% (active); in the test with OVCAR-4 ovarian, -85.5% (active). For the same molecule, the growth is 45.7% with SK-OV-3 ovarian, -81.4% (active) in the test on IGROV1 ovarian, -90.3% (active) in the test with OVCAR-3 ovarian and -79.1% (active) in the test with NCI/ADR-RES ovarian.
In the case of `COc1cc(/C=C/c2ccnc3ccccc23)cc(OC)c1OC`, the growth in the test on SK-MEL-2 melanoma is 12.2%; with EKVX NSCLC, 55.3%; in the test with SN12C renal it was 31%; with TK-10 renal it was 70.1%; with ACHN renal it was 54.7%; in the test with CAKI-1 renal it was 24.3%. Also, the growth is 18% with A498 renal; 43.5% in the test on CCRF-CEM leukemia; 14.9% in the test with MOLT-4 leukemia; 7.06% (active) in the test on SR leukemia; 60.6% with RPMI-8226 leukemia; 42.5% in the test with OVCAR-8 ovarian. In addition, the growth is 50.5% with OVCAR-5 ovarian; 54.6% in the test with OVCAR-4 ovarian; 30.1% in the test on SK-OV-3 ovarian; 59.1% with IGROV1 ovarian; 16.4% in the test with OVCAR-3 ovarian; 24.4% in the test on HS 578T breast. Also, the growth in the test on NCI/ADR-RES ovarian is -25.5% (active).
For `Cc1ccc(NC2=CC(=O)C(=O)c3ccccc32)cc1`, the growth in the test with SK-MEL-2 melanoma was 4.01% (active); in the test on EKVX NSCLC, 73%; in the test with SN12C renal it was -39.2% (active); with TK-10 renal it was 42.4%; in the test on ACHN renal, 21.9%; in the test on CAKI-1 renal, 35.5%. The growth with A498 renal is 63.2%; in the test with CCRF-CEM leukemia it was 27%; in the test with MOLT-4 leukemia, 28.7%; in the test on SR leukemia it was 25.9%; in the test with OVCAR-8 ovarian, 25%; in the test with OVCAR-5 ovarian it was -25.4% (active). In addition, the growth in the test with OVCAR-4 ovarian was -0.0623% (active); in the test on SK-OV-3 ovarian it was 79.9%; in the test on IGROV1 ovarian, 17.6%; in the test on OVCAR-3 ovarian, 13.7%; in the test on HS 578T breast, 16.3%.
With `Nc1nc2ncc(CNc3ccc(C(=O)NC(CCC(=O)NC(CCC(=O)NC(CCC(=O)NC(CCC(=O)NC(CCC(=O)O)C(=O)O)C(=O)O)C(=O)O)C(=O)O)C(=O)O)cc3)nc2c(=O)[nH]1` (stereo unspecified), the growth is 118% with SK-MEL-2 melanoma; 95.9% in the test on EKVX NSCLC; 101% with SN12C renal; 119% with TK-10 renal; 110% with ACHN renal; 89.7% with CAKI-1 renal. The growth in the test on A498 renal was 116%; in the test on CCRF-CEM leukemia, 102%; with MOLT-4 leukemia, 107%; in the test on RPMI-8226 leukemia it was 112%; in the test on OVCAR-8 ovarian it was 101%; with OVCAR-5 ovarian, 110%. Also, the growth was 111% in the test with OVCAR-4 ovarian; 101% in the test on SK-OV-3 ovarian; 103% in the test on IGROV1 ovarian; 118% with OVCAR-3 ovarian; 90.1% in the test with HS 578T breast; 119% in the test on NCI/ADR-RES ovarian.
For `c1ccc2sc(SSN3CC4CCC(CC4)C3)nc2c1`, the growth is 124% in the test on SK-MEL-2 melanoma; 106% in the test with EKVX NSCLC; 104% in the test with SN12C renal; 121% with TK-10 renal; 98.3% in the test on ACHN renal; 104% with CAKI-1 renal. The growth in the test on A498 renal was 142%; with CCRF-CEM leukemia, 111%; in the test on MOLT-4 leukemia, 56.3%; with RPMI-8226 leukemia, 111%; in the test on OVCAR-8 ovarian it was 106%; with OVCAR-5 ovarian, 112%. Moreover, the growth in the test with OVCAR-4 ovarian was 102%; in the test with SK-OV-3 ovarian it was 108%; in the test on IGROV1 ovarian, 14.6%; in the test on OVCAR-3 ovarian, 150%; in the test on HS 578T breast, 92.7%; in the test on NCI/ADR-RES ovarian, 108%.
Turning to `CCOC(=O)C1=C(C(=O)c2ccccc2)C(c2cccc([N+](=O)[O-])c2)C(C(=O)c2ccccc2)=C(C(=O)OCC)N1`, the growth in the test on SK-MEL-2 melanoma is 105%; in the test on EKVX NSCLC, 87.9%; with SN12C renal, 93.7%; in the test with TK-10 renal, 112%; with ACHN renal, 88.4%; in the test with CAKI-1 renal, 79.6%. Further, the growth was 104% in the test with A498 renal; 65% with CCRF-CEM leukemia; 52.2% with MOLT-4 leukemia; 32.8% in the test on RPMI-8226 leukemia; 96.8% with OVCAR-8 ovarian; 87.7% in the test with OVCAR-5 ovarian. Further, the growth is 92.2% in the test on OVCAR-4 ovarian; 96.8% in the test with SK-OV-3 ovarian; 97.5% in the test on IGROV1 ovarian; 96.1% with OVCAR-3 ovarian; 90.1% in the test on HS 578T breast; 90.9% in the test on NCI/ADR-RES ovarian.
